Experimental findings from PubChem BioAssay (EPA / NIEHS) are described below.

Results filed as inconclusive are left out. Calls of active or inactive are those of the source. Rule for the calls: active = hit-call score of the fitted dose curve at least 0.9, where 1 is the maximum; inconclusive = response in the unintended direction; inactive = score below 0.9.

As a reminder, the AC50 is the concentration at which the activity in the assay is half-maximal.

The experiment in a line: TOX21_p53_BLA_p5_viability: Viability Assessment in the Tox21 HCT-116 p53 Agonism Beta-lactamase Assay, Phase 5 (AID 2283600). An excerpt: TOX21_p53_BLA_p5 is a cell-based, single-readout assay that uses HCT116, a human intestinal cell line, […] in a 1536-well plate.TOX21_p53_BLA_p5_viability is an assay readout measuring cellular ATP content and detected with CellTiter-Glo Luciferase-coupled ATP quantitation.TOX21_p53_BLA_p5_viability used a type of viability reporter where loss-of-signal activity can be used to understand changes in the cell viability. Furthermore, this assay endpoint can be referred to as a secondary readout, because this assay has produced multiple assay endpoints where this one serves a viability function. To generalize the intended target to other relatable targets, this assay endpoint is annotated to the cell cycle intended target family, where the subfamily is cytotoxicity.
Thawing Method: Place 14 mL of pre-warmed thaw medium into a 15 mL of conical tub. Remove the vial of cells to be thawed from liquid nitrogen and thaw rapidly by placing at 37C in a water bath with gentle agitation for 1-2 minutes. Decontaminate the vial by wiping with 70% ethanol before opening in a biological safety cabinet. Transfer the vial contents drop-wise into 14 mL of thaw medium in a sterile 15-mL conical tub. Centrifuge cells at 900 rpm for 4 minutes and resuspend in thaw medium. Transfer contents to the T75 tissue culture flask containing Thaw Medium and place flask in a humidified 37C/5% CO2 incubator. Switch to growth medium at first passage.Propagation Method: Aspirate medium, rinse once in DPBS, add 0.25% Trypsin/EDTA and swirl to coat the cell evenly. Add an equal volume of Growth Medium to inactivate Trypsin after 2-3 minutes incubation at 37C. Centrifuge cells at 900 rpm for 4 minutes and resuspend in growth medium. Cell should be passage or fed at least twice a week.Assay Protocol: Harvest cells from culture in growth medium and resuspend in assay medium. 2.2 Dispense 4000 cells/5 uL/well into 1536-well black/clear bottom plates using a Multidrop dispenser. After the cells were incubated at 37C for 5 hours, 23 nL of compounds dissolved in DMSO were transferred to the assay plate by a PinTool resulting in a 217-fold dilution. Incubate the plates for 16 hours at 37C, 5% CO2. Add 1 uL of 6X LiveBLAzer FRET B/G (CCF4-AM) Substrate Mixture to each well using a BioRAPTR dispenser and incubate the plates at room temperature for 2 hours. Measure fluorescence intensity at 460 and 530 nm emission and 405 nm excitation by an Envision detector. Data is expressed as the ratio of 460nm/530nm emissions. Add 4 uL of Cell-titer Glo to each well using BioRAPTR and incubate the plates at room temperature for […]. For cell viability readout that measures cytotoxicity, 4 ul/well of CellTiter-Glo reagent was added into the assay plates using a Flying Reagent Dispenser. After 30 min incubation at room temperature, the luminescence intensity in the plates was measured using a ViewLux plate reader.
As to `CC(C)NC(=O)N1CC(=O)N(c2cc(Cl)cc(Cl)c2)C1=O`, the call was inactive. Same read-out and setting: to `CC(C)Oc1cccc(NC(=O)c2ccccc2C(F)(F)F)c1` belongs “inactive”; to `CCOc1nc(C(Cl)(Cl)Cl)ns1`, “inactive”; to `CN=C=S`, “inactive”. The same measure, in the same setting: the result for `CCCCC(C#N)(Cn1cncn1)c1ccc(Cl)cc1` (stereo not given) reads “inactive”; that for `Cn1c(-c2ccccc2)cc(-c2ccccc2)[n+]1C`, “inactive”. Same read-out and setting: to `Nc1cnn(-c2ccccc2)c(=O)c1Cl` belongs “inactive”; to `COC(=O)N(C(=O)N1CO[C@@]2(C(=O)OC)Cc3cc(Cl)ccc3C2=N1)c1ccc(OC(F)(F)F)cc1`, “inactive”. Take `OC(c1ccc(Cl)cc1)(c1ccc(Cl)cc1)C(Cl)(Cl)Cl`: the AC50 is 71 µM (active). On to `Clc1cccc(C(Cl)(Cl)Cl)n1`, for which the result was inactive.

As to `Clc1nc(Cl)nc(Nc2ccccc2Cl)n1`, the outcome was inactive. Still for that read-out and setting: to `COP(=S)(OC)SCn1nnc2ccccc2c1=O` belongs “inactive”. In the case of `CN/C(=N\[N+](=O)[O-])NCc1cnc(Cl)s1`, the compound was classed as inactive. With `CC1(C)C(C(=O)OC(C#N)c2cccc(Oc3ccccc3)c2)C1(C)C` (stereo not given), the call was inactive. On to `CCCN(CC)CC1COC2(CCC(C(C)(C)C)CC2)O1` (stereo not given), for which the compound was called inactive.

As to `COC(=O)c1c(C(F)F)nc(C(F)(F)F)c(C2=NCCS2)c1CC(C)C`, the outcome was inactive. As for `CCOP(=O)(OCC)Oc1nc(Cl)c(Cl)cc1Cl`, the compound was classed as inactive.

`CC(C)N1C(=O)N(c2ccccc2)CSC1=NC(C)(C)C`: the AC50 was 69 µM (active).

As to `Cc1c(COC(=O)[C@@H]2[C@H](/C=C(\Cl)C(F)(F)F)C2(C)C)cccc1-c1ccccc1`, the compound was called inactive.

Regarding `Nc1c(Cl)c(Cl)nc(C(=O)O)c1Cl`, the result was inactive. The same measure, in the same setting: the result for `CS(=O)(=O)c1cc(C(F)(F)F)ccc1C(=O)c1cnoc1C1CC1` reads “inactive”; that for `CC(C)C1(C)N=C(c2ncccc2C(=O)O)NC1=O` (stereo not given), “inactive”; that for `N#Cc1c[nH]cc1-c1cccc2c1OC(F)(F)O2`, “inactive”. On the same count and under the same terms, to `CO/N=C(/C1=NOCCO1)c1ccccc1Oc1ncnc(Oc2ccccc2Cl)c1F` belongs “inactive”; to `COCC(C)N(C(=O)CCl)c1c(C)csc1C` (stereo not given), “inactive”. For `Cc1ccc(N=CN(C)C=Nc2ccc(C)cc2C)c(C)c1`, the compound was called inactive.

With `CCCCC(O)(Cn1cncn1)c1ccc(Cl)cc1Cl` (stereo not given), the result was inactive. For the compound `CCOC(=O)C(C)OC(=O)c1cc(Oc2ccc(C(F)(F)F)cc2Cl)ccc1[N+](=O)[O-]` (stereo not given), the call was inactive. The same measure, in the same setting: the result for `Cc1cnc(C2=NC(C)(C(C)C)C(=O)N2)c(C(=O)O)c1` (stereo not given) reads “inactive”; that for `CC1(C)C(C=C(Cl)Cl)C1C(=O)OC(C#N)c1cccc(Oc2ccccc2)c1` (stereo not given), “inactive”; that for `CC1(C)CCC(=Cc2ccc(Cl)cc2)C1(O)Cn1cncn1` (stereo not given), “inactive”.

Take `CSC(=O)c1c(C(F)F)nc(C(F)(F)F)c(C(=O)SC)c1CC(C)C`: the compound was classed as inactive. On the same count and under the same terms, to `CNC(=O)Oc1cccc2ccccc12` belongs “inactive”; to `COP(=S)(OC)Oc1ccc([N+](=O)[O-])c(C)c1`, “inactive”. In the case of `O=c1n(Cl)c(=O)n(Cl)c(=O)n1Cl`, the compound was called inactive. The same measure, in the same setting: the result for `O=C(Nc1ccccc1-c1ccc(Cl)cc1)c1cccnc1Cl` reads “inactive”; that for `CCCCOCN(C(=O)CCl)c1c(CC)cccc1CC`, “inactive”; that for `C=CCOC(=O)C(C)(C)OC(=O)c1cc(-n2c(=O)cc(C(F)(F)F)n(C)c2=O)ccc1Cl`, “inactive”. In the case of `CC(C)(C)C(=O)C(Oc1ccc(Cl)cc1)n1cncn1` (stereo not given), the outcome was inactive. On the same count and under the same terms, to `COC(=O)NC(=S)Nc1ccccc1NC(=S)NC(=O)OC` belongs “inactive”.
